Sampled rows, rich in hits. Any-hit rate of the full collection: about 19%.
TDP1 cell noCPT: qHTS for Inhibitors of human tyrosyl-DNA phosphodiesterase 1 (TDP1): qHTS in cells in absence of CPT | Potency, µM (top dose mostly 46.2 µM), for the others: at the top dose activity change, negative = growth inhibition, hits mostly inhibitors | AID 686978, 2013 | DT40 Tdp1-/- hTDP1 cells, no CPT, ATP luminescence, 48 h | 420,000 tested, 15% active; also: potency is read from the fitted curve at half-maximal effect; % is scaled to controls: 0 for no effect and ±100 for the full control effect; nearly all actives have a fitted effect of over 55% in size
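DT40 Tdp1-/-;hTDP1 cells, no CPT (DMSO vehicle only), 400 cells/well; compounds pin-transferred; ≥48 hr, 37 °C; CellTiter-Glo 30 min RT dark, luminescence read.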
TDP1 inh: blocks human tyrosyl-DNA phosphodiesterase 1 | Q9NUW8 | 350,000 tested, 0.28% active | AID 485290 | Potency, µM (top dose mostly 130 µM), for inactives: at the top dose activity change, negative = inhibition, hits mostly inhibitors | recombinant TDP1, AlphaScreen DNA substrate cleavage; also: potency is read from the fitted curve at half-maximal effect; % is scaled to controls: 0 for no effect and ±100 for the full control effect; nearly all actives have a fitted effect of over 40% in size
Target sequence (Q9NUW8 whole entry, looked up): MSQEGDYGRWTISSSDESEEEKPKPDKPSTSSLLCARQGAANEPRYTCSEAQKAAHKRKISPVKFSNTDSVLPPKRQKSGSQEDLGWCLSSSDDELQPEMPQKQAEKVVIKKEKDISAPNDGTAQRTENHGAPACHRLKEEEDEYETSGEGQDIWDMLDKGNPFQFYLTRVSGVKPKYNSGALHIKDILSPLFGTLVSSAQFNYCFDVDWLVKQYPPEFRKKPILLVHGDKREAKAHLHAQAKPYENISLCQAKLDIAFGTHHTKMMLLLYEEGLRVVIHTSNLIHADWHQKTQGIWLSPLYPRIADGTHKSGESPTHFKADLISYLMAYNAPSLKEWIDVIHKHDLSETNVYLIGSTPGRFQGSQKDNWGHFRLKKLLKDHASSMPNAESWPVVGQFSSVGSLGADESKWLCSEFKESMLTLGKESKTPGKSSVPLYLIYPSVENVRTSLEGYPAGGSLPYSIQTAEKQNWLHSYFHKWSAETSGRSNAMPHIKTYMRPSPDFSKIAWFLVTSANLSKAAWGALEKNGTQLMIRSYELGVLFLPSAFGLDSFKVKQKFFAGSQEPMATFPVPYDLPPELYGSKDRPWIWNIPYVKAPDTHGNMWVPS
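Recombinant E. coli-expressed Tdp1 (1 nM) preincubated with compound 15 min at RT, then 5'-biotin/3'-phosphotyrosine-FITC DNA substrate (15 nM) added for 5 min. AlphaScreen beads (10 ug/ml) added, 10 min RT; tyrosine-FITC cleavage read as signal loss.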
IL-1B inflam inh: inhibitors of inflammasome signaling (IL-1 beta secretion). THP-1 LPS/ATP IL-1B secretion, AlphaLISA, 16 h; hits give low values. activity change, % at 57.5 µM. 360,000 tested, 4.7% active; in the data active = activity change below about -50%; inconclusive = mostly about -30% to -49%; also: % is scaled to controls: 0 for no effect and ±100 for the full control effect
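THP-1 cells pretreated 1 hr with compounds (up to 57.5 uM final), then stimulated with LPS (250 ng/mL final) plus ATP (1.25 mM final); secreted IL-1B measured by AlphaLISA after 16 hr, decreased signal indicating inhibition.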
TGFb SMAD3 inh: inhibitors of TGF-b signaling. HepG2 CAGA-GFP TGF-b/SMAD3 reporter, GFP fluorescence, 18 h; TGF-beta stimulated, 500 pg/mL final. Potency, µM (highest dose often 46.1 µM), for the others: at the top dose activity, negative = inhibition, most hits filed as inhibitors. 410,000 tested, 1.2% active. AID 588855; also: potency is read from the fitted curve at half-maximal effect; % is scaled to controls: 0 for no effect and ±100 for the full control effect; nearly all actives have a fitted effect of over 65% in size
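Smad-responsive CAGA-GFP expression was quantified in HEPG2 cells exposed to compounds and 500 pg/mL final TGF-beta for 18 h at 37 degrees C; unstimulated wells defined full inhibition.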
HepG2 tox: HepG2 cytotoxicity, counter-screen for TGF-b inhibitors. HepG2 CAGA-GFP viability, ATP luminescence, 18 h. Potency, µM (top dose mostly 46.1 µM), inactives show top-dose activity change, negative = cytotoxicity, most hits filed as cytotoxic. 410,000 tested, 0.76% active; also: potency is read from the fitted curve at half-maximal effect
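HepG2 CAGA-GFP cells (1000/well, DMEM with 1% FBS) received compound, then TGF-beta at 500 pg/mL final, and were incubated 18 hours at 37 degrees C. Viability was read by CellTiter-Glo luminescence. Media-only wells were set as complete cell-killing and DMSO as no toxicity.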
TDP1 cell CPT: DT40-hTDP1 cell growth loss with CPT. chicken DT40 Tdp1-/-;hTDP1 cells + 20 nM CPT, ATP luminescence, 48 h. Potency, µM (doses to about 46.2 µM), inactives show at the highest dose activity change, negative = growth inhibition, most hits filed as inhibitors. 420,000 tested, 12% active. AID 686979; also: potency is read from the fitted curve at half-maximal effect; % is scaled to controls: 0 for no effect and ±100 for the full control effect; nearly all actives have a fitted effect of over 55% in size
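Chicken DT40 Tdp1-/- cells complemented with human TDP1, 400 cells/well, exposed to compounds plus 20 nM camptothecin for at least 48 h at 37 C; viability read as ATP content by CellTiter-Glo luminescence.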
The depositor's hits bear a star; ? = inconclusive; . = no result shown; [ ] = remark or other dose. Unless noted, calls follow the shape of the dose curve; as a rule, active = well fitted curve in the direction sought with a large enough effect; inconclusive = small, poorly fitted or top-dose-only effect, or another doubt; inactive = no such curve, though single readings can be large; an effect the other way counts as inactive or inconclusive.

SMILES	TDP1 cell noCPT	TDP1 inh	IL-1B inflam inh	TGFb SMAD3 inh	HepG2 tox	TDP1 cell CPT
CC(=O)Nc1cccc(OCc2ccc(S(=O)(=O)Cc3ccccc3)cc2)c1	21µM*	10%	16	-23%	-1%	?
CC1CC/C(=C\c2ccc3c(c2)OCO3)C(=O)/C1=C/c1ccc2c(c1)OCO2 (stereo unspecified)	?	7%	-55*	-28%	6%	?
Cc1cccc(-c2noc(-c3ccccc3C(=O)NCc3ccco3)n2)c1	21µM*	.	?	-22%	13%	21µM*
Cc1sc2nc(CSCC(=O)N(CCC#N)c3ccccc3)[nH]c(=O)c2c1C	?	-1%	29	-3%	1%	18µM*
COc1cccc(NC(=O)CN(C)C(=O)CC2Sc3ccccc3NC2=O)c1 (stereo unspecified)	7%	2%	4	10%	-1%	-5%
O=[N+]([O-])c1ccc(O)c(Nc2c([N+](=O)[O-])ccc3nonc23)c1	?	.	-9	?	-19%	-18%
CCCCN1CCC2C=CCC(C(=O)O)C2C1=O (stereo unspecified)	.	13%	.	4%	0%	.
Cc1[nH]c2ccccc2c1C(c1ccccc1)c1ccc(Cl)s1 (stereo unspecified)	?	6%	.	?	-96%	?
CC1C(=O)C(C)C(c2ccc(Br)cc2)NC1c1ccc(Br)cc1 (stereo unspecified)	?	.	-12	-21%	-2%	?
O=C(c1cccc(S(=O)(=O)N2CCN(c3ccc(F)cc3)CC2)c1)N1CCCC(C(F)(F)F)C1 (stereo unspecified)	4.1µM*	.	-17	?	-17%	3.3µM*
CCN1CCN(c2ccc(S(=O)(=O)N3CCOCC3)cc2NC(=O)c2ccc(Cl)cc2Cl)CC1	21µM*	3%	-17	-7%	-17%	?
O=C(Nc1cc(-c2nc3ccccc3o2)ccc1Cl)c1ccc(Br)o1	-13%	-2%[12.3 µM]	.	0%	-13%	-27%
CN(c1ccccc1)S(=O)(=O)c1cccc(NC(=O)CN2CCCc3ccccc32)c1	18µM*	7%	-28	?	-4%	?
Cc1cc(Nc2cccc(C(F)(F)F)c2)nc2ccc(NC(=O)c3cncc(Br)c3)cc12	5.2µM*	6%	.	?	10µM*	5.8µM*
CN(c1ccccc1)S(=O)(=O)c1ccc(C(=O)Nc2ccncc2)cc1	15µM*	.	-14	-24%	35%	?
COc1ccc2c(c1)OC[C@H]1[C@H]2N2C(=O)c3cc(F)ccc3NC(=O)[C@@]2(C)[C@H]1c1ccccc1	18µM*	2%	-62*	-16%	7%	?
CCc1ccc(CNC(=O)C2CCCN(c3nnc(C)c4c(C)n(-c5ccc(OC)cc5)nc34)C2)cc1 (stereo unspecified)	3.3µM*	3%	.	11µM*	10µM*	4.6µM*
CCCCNc1cccc2c1S(=O)(=O)N(CCCC)CC(COCc1ccccc1)O2 (stereo unspecified)	16µM*	.	2	4%	-4%	?
CCOc1ccc(-c2nc3c(c(SCC(=O)Nc4ccccc4C)n2)Cc2ccccc2O3)cc1	-11%	-1%	.	-2%	-18%	0%
Cc1ccc(OCCCC(=O)N(C)CC(=O)Nc2ccccc2Cl)cc1	-20%	.	-10	-14%	-27%	-5%
COC(=O)c1cc(C(=O)OC)[nH]n1	0%	-3%	10	-7%	-8%	14%
CCOC(=O)c1c(S(=O)(=O)N2CCC(C(=O)Nc3cccc(C#N)c3)CC2)c(C)n(C)c1C	-20%	5%	.	9%	-36%	-23%
CC(=NNc1nc2ccccc2s1)c1ncccn1	0.021µM*	.	0	0.79µM*	-36%	-76%
CC(C)CN1CCCC2(CCN(C(=O)c3cc(C(F)(F)F)cc(C(F)(F)F)c3)CC2)C1	-25%	.	.	.	.	-9%
CSc1ccc(C(=O)N2CCc3ccc(NC(=O)c4ccccn4)cc3C2)cc1	?	9%	0	?	-29%	?
SMILES	TDP1 cell noCPT	TDP1 inh	IL-1B inflam inh	TGFb SMAD3 inh	HepG2 tox	TDP1 cell CPT
COc1ccc(NC(=O)c2ccc(-c3ccccc3C(F)(F)F)o2)cc1	16µM*	.	2	?	1%	?
COc1ccc(C(=O)c2oc3ccccc3c2NC(=O)c2cc(=O)c3ccc(C)cc3o2)cc1Cl	-4%	2%	.	-13%	-4%	0%
N#Cc1ccc(-c2cn(-c3ccccc3)c3[n+]2CCCS3)cc1	-23%	-3%	13	-6%	-191%	5%
O=C(CCNc1cccc(C(F)(F)F)c1)c1ccco1	16µM*	5%	-3	?	-57%	21µM*
Cc1ccc(NC(=O)C2CCN(S(C)(=O)=O)CC2)c(C)c1	3%	2%	14	-13%	-8%	-10%
Cc1ccc(Nc2nnc(C(C)(C)C)c(=O)n2N)cc1	-28%	4%	0	-12%	-1%	3%
N#C/C(=C(/O)CN1CCOCC1)c1nc2ccccc2s1	-28%	9%	2	-3%	-52%	8%
C[C@@H]1CC2[C@@H]3C[C@H](F)C4=CC(=O)C(Cl)=C[C@]4(C)[C@@]3(F)[C@H](O)C[C@]2(C)[C@@]1(O)C(=O)CO (stereo partly specified)	.	6%	.	.	.	.
C=C1[C@@H](O)[C@H](CC(C)C)N(Cc2ccccc2Br)S1(=O)=O	18µM*	.	?	8.9µM*	10µM*	5µM*
O=c1cc(CSc2nnc(-c3cccs3)n2Cc2ccccc2)nc2sc3ccccc3n12	3.7µM*	-5%	-51*	1%	-38%	5.8µM*
COCCNC(=O)c1sc2nc3n(c(=O)c2c1C)CCC3	-14%	5%	.	?	8%	3%
CCC(C)(C)C1CCC2(CC1)NC(=O)N(CC(=O)NCCc1c[nH]c3ccccc13)C2=O (stereo unspecified)	16µM*	2%	-21	-4%	-2%	16µM*
CCC(C)C(NC(=O)C1CCC(C)CC1)C(=O)NCCc1ccc(S(N)(=O)=O)cc1 (stereo unspecified)	-19%	.	5	-16%	-17%	-2%
CCc1cccc(C)c1NC(=O)c1nc2ccccc2nc1N1CCCCC1	-50%	2%	.	3%	-14%	?

Assay outcomes from PubChem.
